Measurements published in PubChem BioAssay AID624304 (Sanford-Burnham Center for Chemical Genomics, 2012).
Screen size: about 360,000 compounds; about 1,800 (0.5%) were called active. The sample as a whole holds a higher share of actives than the screen did. A number with no mark means an inactive call.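 How the source made its calls: active means interference check ratio from 0.5 to 1.5 plus GFP to RFP signal ratio inhibition reaching or exceeding a fixed threshold (cut at about 30% in these data, passing the limit was not always enough); inactive means the rest.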

assay: suppressors of acrylamide-induced Pgst-4::GFP reporter in worms, primary screen, SKN-1 inhibitor project, whole organism, uHTS, GFP/RFP fluorescence ratio, strain VP596 (AID 624304); conditions: C. elegans VP596 Pgst-4::GFP/RFP ratio, 24 h, at 21.8 µM, hits give high values

| SMILES | inhibition |
| --- | --- |
| O=C(O)CCCN1C(=O)c2ccccc2Sc2ncccc21 | 45.5% (active) |
| COC(=O)c1ccc(COC(=O)c2c(C)nn(Cc3ccccc3Cl)c2Cl)o1 | -0.292% |
| CCCCOc1ccc(N(CC(=O)NC(C)C)C(=O)CCC(=O)Nc2ccccn2)cc1 | -1.05% |
| COc1cc2[nH]c(=S)n(Cc3ccc(F)cc3)c(=O)c2cc1OC | -0.963% |
| CCS(=O)(=O)c1ccc2oc(SCC(=O)N3c4ccccc4CC3C)nc2c1 (centres undefined) | -0.339% |
| O=C(NC(=S)Nc1ccc(S(=O)(=O)Nc2ncccn2)cc1)c1cccc(Br)c1 | -6.45% |
| O=C1CC2(CCN(C(=O)COc3ccc(F)cc3)CC2)Oc2ccccc21 | -3.05% |
| CCOC(=O)c1cccc(NC(=O)CN2C(=O)C3CC=CCC3C2=O)c1 (centres undefined) | 6.29% |
| CN1CCN(C(CNS(=O)(=O)c2cccs2)c2cccnc2)CC1 (centres undefined) | -8.82% |
| O=C(Nc1ccc(Cl)c(Cl)c1)N1CC=C(c2ccccc2)CC1 | 13.1% |
| CN=C1C=C/C(=N/N=c2\ccn(O)cc2C)C=C1C | 41.1% (active) |
| CCC(Oc1ccccc1)C(=O)OCC(=O)Nc1c(C)nn(-c2ccccc2)c1C (centres undefined) | 15.9% |
| CSCCNCc1cn(-c2ccc(F)cc2F)nc1-c1ccccc1C | -14.2% |
| CC(c1cccnc1)N(CCN(C)C)C(=O)Nc1ccc(Cl)c(Cl)c1 (centres undefined) | 0.83% |
| CCCCSc1[nH]c(=O)c(C(=O)OCC)cc1C#N | 48.3% (active) |
| O=C(c1ccc(=O)oc1)N1CCC(C(O)(c2ccccc2)c2ccccc2)CC1 | 22.9% |
| CC(=O)Nc1cccc(OCC(=O)/C=C2\N(C)c3ccccc3C2(C)C)c1 | 45.5% (active) |
| CC1CN/C(=C\C(=O)c2ccc(Br)cc2)C(=O)N1 (centres undefined) | 15.8% |
| Cc1nn(CC2CC2)c(=O)n1N(C)c1ncc(C(F)(F)F)cc1Cl | 3.57% |
| CCOC(=O)C1CCN(C(=O)C2CCN(S(=O)(=O)CC)CC2)CC1 | 6.26% |
| Brc1ccc2nc(N3CCCC3)sc2c1 | 52% (active) |
| COc1ccc(C2C3=C(OC(C)=O)c4ccccc4C3=Nc3c2c(=O)n(C)c(=O)n3C)cc1 (centres undefined) | 2.4% |
| CNC(=O)/C(C#N)=C/c1c(F)cccc1Cl | 14.6% |
| Cc1c(C(=O)NCCN2CCOCC2)sc2nc(-c3ccc(F)cc3)cn12 | 5.89% |
| Cc1cccc(NC(=O)NC2(C)CCS(=O)(=O)C2)c1 (centres undefined) | -6.44% |

| SMILES | inhibition |
| --- | --- |
| Cc1nnsc1C(=O)N/N=C/c1cccc(C(F)(F)F)c1 | 6.82% |
| O=C(CSc1ccccc1)Nc1cccc(S(=O)(=O)N2CCCCC2)c1 | 12.9% |
| CCC(C(=O)NCc1ccccc1)n1c(Cc2cc(F)cc(F)c2)nc2ccccc21 (centres undefined) | -5.9% |
| N/C(Cc1ccc([N+](=O)[O-])cc1)=N\OC(=O)COc1ccc2ccccc2c1 | -1.15% |
| Cc1ccc(NC(=O)CSc2nn3c(=O)c(C)nnc3s2)cc1Cl | 20.9% |
| Fc1ccc(COc2cccc(-c3n[nH]c(=S)o3)c2)cc1 | -1.11% |
| CCOC(=O)C1=C(C)NC2=C(C(=O)CC(C)(C)C2)C1c1ccsc1 (centres undefined) | 1.51% |
| CCCn1c(N)c(C(=O)CSc2nnc3n2CCCCC3)c(=O)[nH]c1=O | 9.24% |
| COc1ccc(CCc2nc(-c3cccs3)no2)cc1 | -7.8% |
| O=C(C1CCCO1)N1CCN(C(=S)NC2CC2)CC1 (centres undefined) | -7.31% |
| CCOc1ccccc1NC(=O)c1cc(S(=O)(=O)N2CCC3(CC2)OCCO3)ccc1F | 3.17% |
| COc1cccc(NC(=O)CSc2nnc(C3CCCCC3)n2N)c1 | -8.2% |
| COC(=O)CNC(c1ccccc1Cl)c1cc(Br)ccc1NC(=O)CCN1CCOCC1 (centres undefined) | 35.2% (active) |
| CCOC(=O)C1=NNC2(c3ccc(Cl)cc3)C(=O)N(c3cc(C)cc(C)c3)C(=O)C12 (centres undefined) | 14.5% |
| CN1CCN(S(=O)(=O)c2ccc(NC(=O)c3ccco3)cc2)CC1 | 13.7% |
| CCOC(=O)C1CN(S(=O)(=O)c2ccc(F)cc2)C1 | -3.48% |
| O=C(O)/C(=C/c1cccnc1)NC(=O)c1ccccc1 | 0.0898% |
| COc1ccc(C(=O)NC(=S)Nc2ccccc2N2CCN(S(C)(=O)=O)CC2)cc1OC | 41% (active) |
| Cc1nccn1-c1ccc(NC(=O)[C@H]2O[C@@H](n3ccc(=O)[nH]c3=O)[C@H](O)[C@@H]2O)cc1 | 1.64% |
| Cc1onc(-c2ccccc2Cl)c1C(=O)NCCn1ccc2ccccc21 | 39.7% (active) |
| COCCn1cnc2c1c(=O)n(CC(=O)NN)c(=O)n2Cc1ccccc1 | 5.34% |
| CC(=O)Nc1cnc(-c2ccc(O)cc2C)cn1 | -1.38% |
| Cc1cc(OCc2cc(C(=O)NCc3cc(C(C)C)no3)no2)cc(C)c1Cl | 1.98% |
| CCCCn1c(=S)[nH]c2cc(S(=O)(=O)N3CCCCC3)ccc21 | 15.1% |
